Measured values: PubChem BioAssay AID488969 (Vanderbilt High Throughput Screening Facility, 2010)
In all, about 110,000 compounds were measured (“z-score”: median about -0.1, highest 2% from about 2 on). Many of the other results were omitted from the sample, so the highest values are more common in it than they were. The source made the active and inactive calls.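 Rule for the calls: active = z-score in the third read window above 3 or below -3; inactive = the rest.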

Each compound was assayed against Metabotropic glutamate receptor 8 (Rattus norvegicus) (UniProt P70579) (assay: mGluR8 Gi/Go-coupled signaling modulation – cell-based, rat, thallium flux, HTS, primary screen (AID 488969)). Settings: HEK293 rat mGluR8, GIRK (G protein-gated inwardly rectifying potassium channel) thallium flux, FluoZin2; at 10 µM; stronger effect = higher value; submaximal glutamate (EC20) added with thallium.
Sequence of Metabotropic glutamate receptor 8 (Rattus norvegicus) (P70579 whole entry, looked up): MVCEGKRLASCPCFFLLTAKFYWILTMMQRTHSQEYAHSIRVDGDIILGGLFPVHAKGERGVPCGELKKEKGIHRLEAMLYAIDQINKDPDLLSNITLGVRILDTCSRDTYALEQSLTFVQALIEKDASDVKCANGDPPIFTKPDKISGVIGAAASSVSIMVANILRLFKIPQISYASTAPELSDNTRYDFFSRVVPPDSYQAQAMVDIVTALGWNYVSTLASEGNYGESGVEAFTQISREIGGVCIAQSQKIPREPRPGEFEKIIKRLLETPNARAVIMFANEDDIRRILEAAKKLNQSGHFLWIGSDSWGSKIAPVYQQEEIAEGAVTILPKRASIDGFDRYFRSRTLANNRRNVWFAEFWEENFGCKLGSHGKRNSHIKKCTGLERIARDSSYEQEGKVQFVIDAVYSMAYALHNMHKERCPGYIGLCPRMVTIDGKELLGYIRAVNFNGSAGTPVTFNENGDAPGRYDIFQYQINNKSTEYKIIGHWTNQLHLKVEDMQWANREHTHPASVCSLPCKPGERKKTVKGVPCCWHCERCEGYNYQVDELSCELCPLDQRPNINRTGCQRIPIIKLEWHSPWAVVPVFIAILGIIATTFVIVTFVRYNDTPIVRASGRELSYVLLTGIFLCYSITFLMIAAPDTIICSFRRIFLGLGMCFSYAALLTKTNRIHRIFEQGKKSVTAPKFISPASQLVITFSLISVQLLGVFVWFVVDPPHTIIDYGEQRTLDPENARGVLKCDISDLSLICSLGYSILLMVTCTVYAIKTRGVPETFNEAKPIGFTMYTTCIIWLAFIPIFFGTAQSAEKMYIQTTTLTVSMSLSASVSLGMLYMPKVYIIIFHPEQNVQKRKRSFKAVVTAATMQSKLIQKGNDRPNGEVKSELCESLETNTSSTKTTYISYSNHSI

Row | Compound | z-score
1 | Cc1cc(C)nc(N2CCCC(C(=O)NCCc3cccc(F)c3)C2)n1 (stereo unspecified) | -0.0417
2 | CCOC(=O)c1c(NC(=O)CSc2nnc(C)c(=O)[nH]2)sc2c1CCCC2 | -0.522
3 | O=c1c2ccccc2c(-c2ccccc2)nn1Cc1ccc(Cl)cc1 | -0.152
4 | CC1CCN(c2nc3c(c(=O)[nH]c(=O)n3C)n2CCSc2nc3ccccc3o2)CC1 | 0.0449
5 | COc1ccccc1-c1c(C#N)c(SCC(=O)N2CCCC2)nc(C)c1C(N)=O | 0.169
6 | CCN(c1ccccc1)S(=O)(=O)c1ccc(NC(=S)NC(=O)c2ccc(Br)o2)cc1 | 5.31 (active)
7 | CCCCNC(=S)NNC(=O)c1csc2c1CCC(C)C2 (stereo unspecified) | 0.319
8 | CCn1c(=S)[nH]c2nc3c(cc2c1=O)CCCC3 | 2.31
9 | C/C(Cn1cnc([N+](=O)[O-])n1)=N\NC(=O)c1ccc(Br)cc1 | -0.261
10 | CCOC(=O)N1CCC(N2C(=O)c3cc(C(=O)NC4CCCCC4)ccc3C2O)CC1 (stereo unspecified) | -0.198
11 | COc1ccc(/C(C)=N/NC(=S)NCc2ccco2)cc1 | 4.34 (active)
12 | CCOc1cc(N2CCOCC2)c(OCC)cc1NC(=O)COC(=O)CCc1c[nH]c2ccccc12 | 8.03 (active)
13 | Fc1ccc(NC(=S)Nc2ccccc2OC(F)F)cc1Cl | 6.05 (active)
14 | CC(=O)NC(CC(=O)Nc1cccc(S(=O)(=O)N2CCCCC2)c1)c1ccccc1 (stereo unspecified) | 0.132
15 | COC(=O)C1=NN(N=O)C2(CC(=O)N(c3cc(C)cc(C)c3)C2=O)C1 (stereo unspecified) | -0.194
16 | COc1ccc(N2C(=O)/C(=C/c3cccs3)NC2=S)cc1 | 1.07
17 | CC(C)C(=O)NC(Nc1ccccc1F)C(Cl)(Cl)Cl (stereo unspecified) | -0.185
18 | C=CCn1c(-c2ccccc2)c[nH]c1=S | 0.229
19 | O=C(Nc1ccc(Br)cc1F)c1ccc2c(c1)N(Cc1ccccc1)C(=O)CS2=O (stereo unspecified) | 1.3
20 | Cc1ncoc1C(=O)Nc1ccc(Oc2ccccc2)cc1 | 2.26
21 | CS(=O)(=O)N(CC(=O)Nc1ccc(F)c(F)c1)c1cccc([N+](=O)[O-])c1 | 0.348
22 | CC(C)(C)C(=O)NC(=S)NCCc1ccccc1 | -0.0291
23 | COc1ccc(N(CC(=O)Nc2ccccc2SC)S(C)(=O)=O)cc1OC | 0.573

Row | Compound | z-score
24 | CCc1ccc2nc(Nc3nc(COC)cc(=O)[nH]3)nc(C)c2c1 | 2.69
25 | COc1cccc(-c2nc(CS(=O)CC(=O)O)c(C)o2)c1 (stereo unspecified) | 0.0172
26 | CN(C)CCNS(=O)(=O)c1ccc(Cl)cc1 | 1.34
27 | O=C(Nc1nc2c(s1)CCCC2)Oc1ccccc1 | -0.198
28 | O=C(CSC1=Nc2ccccc2C2=NC(c3ccccc3)C(=O)N12)NCC1CCCO1 (stereo unspecified) | 2.65
29 | S=C(NCCSCc1ccc(Cl)cc1Cl)Nc1ccccc1 | -0.181
30 | CCOC(=O)c1c(-c2ccc(C)o2)csc1NC(=O)COC(=O)c1cccs1 | 0.191
31 | COc1cc(NC(=O)c2cc3sccc3n2C)cc(OC)c1 | -0.0259
32 | Cc1ccsc1C1Nc2ccccc2C(=O)N1O (stereo unspecified) | -0.218
33 | CCCOc1ccc(CSc2nc3ccccc3[nH]2)cc1 | 1.22
34 | CCOC(=O)C(NC(=O)CC)(Nc1nc2c(s1)CCCC2)C(F)(F)F (stereo unspecified) | -0.0129
35 | COc1ccc(C(=O)N(NC(=O)Oc2ccccc2)C(C)(C)C)cc1 | 0.485
36 | CCCC1Cc2c(sc(NC(=S)NC(=O)c3ccccc3)c2C#N)CO1 (stereo unspecified) | 0.489
37 | N#Cc1c(-n2cccc2/C=N/O)sc2c1CCCC2 | -0.27
38 | CC(C)(C)NC(=O)/C(=C/c1ccco1)c1ccccc1 | -0.0597
39 | Cc1nn(C)c(C)c1S(=O)(=O)N(CC(=O)NC1CCCCCC1)c1ccc(C(C)C)cc1 | -0.146
40 | O=C(Nc1ccc2oc(-c3ccncc3)nc2c1)c1cccs1 | -1.18
41 | COc1ccc2cc(C(=O)NCCO)sc(=O)c2c1OC | -0.297
42 | COc1ccc(-n2nnc3c(SCC(=O)Nc4ccc5c(c4)OCCO5)ncnc32)cc1 | 0.658
43 | O=C(c1cc(-c2ccccc2)on1)N1CCCC1 | 3.32 (active)
44 | CCC(C)N(C)Cc1cccc(C2(O)CCN(S(=O)(=O)c3ccc(F)cc3)CC2)c1 (stereo unspecified) | -0.276
45 | Cc1ccc(Nc2cc(C)nc(NCc3ccccc3)n2)cc1 | -0.326
46 | Fc1ccccc1N1CCN(C(c2cccs2)c2nnnn2CCc2ccccc2)CC1 (stereo unspecified) | 0.131

Row | Compound | z-score
47 | Cc1cc(N2CCCCC2)nc(NCc2ccccc2)n1 | 0.794
48 | CCCC(=O)NC(Nc1cccc(C(F)(F)F)c1)C(Cl)(Cl)Cl (stereo unspecified) | -0.917
49 | CC1(C)CC(=O)N(CC(=O)NC2CCCC2)c2ccccc2S1(=O)=O | -0.29
50 | Cc1ccc(C(CCN)c2ccco2)cc1 (stereo unspecified) | 0.345
51 | CCNc1nc(NC#N)nc(SCC(=O)OCC)n1 | -0.413
52 | Cc1ccc(Oc2ncnc3sccc23)cc1 | 0.102
53 | Cc1ccc(S(=O)(=O)N2CC(O)CC2C(=O)Nc2ccc3c(c2)CCC3)cc1 (stereo unspecified) | 2.07
54 | O=S(=O)(NCc1csc(-c2cccnc2)n1)c1ccc2c(c1)OCCO2 | 2.01
55 | O=C1C2C3C=CC([C@@H]2C(=O)N1c1nccs1)C31CC1 (stereo partly specified) | -0.0608
56 | CCOC(=O)c1c(-c2ccccc2)[nH]c2ccc(O)cc12 | -0.821
57 | Cc1nnc(NC(=O)c2ccc(S(=O)(=O)N3CCCCCC3)cc2)o1 | -0.304
58 | Cc1onc(-c2c(Cl)cccc2Cl)c1C(=O)N1CCc2ccccc2C1 | 0.0144
59 | CSCCC(NS(=O)(=O)c1ccc2c(c1)oc(=O)n2C)C(=O)NC1CCCc2ccccc21 (stereo unspecified) | 0.148
60 | COCc1cc(C)nc2sc(C(=O)N3CCCCC3)c(N)c12 | 0.33
61 | O=C(COC(=O)CCCSc1nc2ccccc2[nH]1)NC(=O)NC1CCCC1 | -0.664
62 | C/C(=N\NC(=O)c1cccc(F)c1)c1ccc(Br)s1 | 7.29 (active)
63 | COC(=O)c1cn(-c2ccccc2)c(C)c1C(=O)OC | -0.11
64 | Cc1ccc(Cl)cc1NC1=C/C(=N\S(=O)(=O)c2cccs2)c2ccccc2C1=O | -0.209
65 | COc1cccc(NC(=O)CSc2nc(N)cc(N)n2)c1 | 3.37 (active)
66 | CC(O)c1n(C)c(Cl)c[n+]1C (stereo unspecified) | -0.00128
67 | Cc1csc(NC(=O)Nc2cccc(Cl)c2)n1 | 0.398
68 | O=C(NN1c2ccccc2CCc2ccccc21)c1ccccc1Br | -0.0618
69 | COCCOC(=O)C1=C(C)NC2=C(C(=O)CC(C)(C)C2)C1c1ccc2c(c1)OCO2 (stereo unspecified) | -0.115

Row | Compound | z-score
70 | CC1=CC(c2ccccc2)n2nc(N3C(=O)C4CC=CCC4C3=O)nc2N1 (stereo unspecified) | -0.783
71 | Cc1ccccc1Cn1c(=N)n(CC(=O)c2ccco2)c2ccccc21 | 2.17
72 | CN1C2C=C3C(C#N)=C(N)C(C#N)(C#N)[C@H](c4c(F)cccc4F)[C@H]3C1CC2 (stereo partly specified) | -0.484
73 | COc1ccc(S(=O)(=O)N(C)CC(=O)Nc2ccc(C(F)(F)F)cc2)cc1Cl | 1.57
74 | COc1ccc(-c2nnc(SCC(=O)Nc3ccc4c(c3)OCCO4)n2N)cc1OC | -0.393
75 | COCCCNC(=O)CS(=O)(=O)Cc1nc(-c2cccc(OC)c2)oc1C | 0.565
76 | Cc1ccc(N2CC(C(=O)N/N=C/c3sccc3C)CC2=O)cc1 (stereo unspecified) | 3.3 (active)
77 | COC(=O)c1cc(NC(=O)c2ccoc2C)cc(C(=O)OC)c1 | 4.89 (active)
78 | COC(=O)c1c(NC(=O)c2cccs2)sc2c1CCC(C)C2 (stereo unspecified) | -0.363
79 | FC(F)Oc1ccccc1NC(=S)Nc1cccc(Cl)c1Cl | 3.76 (active)
80 | Cc1cccc(N=C2NC(=O)/C(=C\c3cccs3)S2)c1 | 0.692
81 | NC(=O)NC(=O)CSc1nc(C2CCCCC2)n(-c2ccccc2)n1 | -0.264
82 | O=C(COc1ccc2c(c1)CCC2)N1CCN(c2cccc(C(F)(F)F)c2)CC1 | -0.0515
83 | COc1ccc(CCNC(=O)c2nonc2N)cc1 | -0.242
84 | CC(=O)N1CCN(S(=O)(=O)c2ccc(S(=O)(=O)NC3CC3)cc2)CC1 | 2.05
85 | COc1ccccc1C(c1nnnn1C(C)(C)C)N1CCN(Cc2ccncc2)CC1 (stereo unspecified) | -0.332
86 | Nc1ccc(C(=O)OCC(=O)NC2CCCc3ccccc32)cc1[N+](=O)[O-] (stereo unspecified) | -0.347
87 | Cc1ccc(NC(=O)CSCCc2ccccn2)nc1 | 0.022
88 | O=C(NNC(=S)NC1CCCCC1)c1sc2ccccc2c1Cl | -0.163
89 | Cc1ccc(OC(=S)Nc2ccc(F)cc2)cc1 | 0.0616
90 | COc1cc2c(cc1OC)CN(S(C)(=O)=O)CC2 | 0.0161
91 | Cc1ccc(-c2cc(C(=O)Nc3ccccc3C)c3ccccc3n2)o1 | 0.279
92 | O=C(NCCc1ccc(Cl)cc1)C1CCC(=O)N1Cc1ccccc1Cl (stereo unspecified) | -0.0695

Row | Compound | z-score
93 | Oc1ccc(CN2CCc3ccccc3C2)c2cccnc12 | 0.165
94 | Cn1ncc(Br)c1C(=O)OCC(=O)Nc1nc(-c2ccccc2)cs1 | -0.654
95 | Cc1cccc(NC(=O)COc2ccc(Br)cc2)n1 | -0.0989
96 | CCOC(=O)C(CCOc1cccc(CC)c1)C(=O)OCC | -0.709
97 | Cc1ccc(S(=O)(=O)N2CCN(C)CC2)cc1-c1nnc2c3ccccc3c(C)nn12 | 9.27 (active)
98 | O=C(NNC(=O)c1sccc1-n1cccc1)c1cccc(Cl)c1 | 4.1 (active)
99 | CC1Cc2ccccc2N1C(=O)COC(=O)Cn1cnc2ccccc2c1=O (stereo unspecified) | -0.55
100 | CCN(CC)c1ccc(/C=N/NC(=S)NCc2ccco2)cc1 | 0.137
101 | Cc1noc(C)c1CSc1ccccc1C(=O)Nc1nccs1 | 0.618
102 | CCCn1c(=N)n(CCOCCOCCn2c(=N)n(CCC)c3ccccc32)c2ccccc21 | 0.012
103 | O=S(=O)(Nc1cc(Sc2cccc3cccnc23)c(O)c2ccccc12)c1ccc(F)cc1 | 5.2 (active)
104 | CC1(C)Cc2c(sc3c2c(=N)n(Cc2ccco2)c(=O)n3Cc2ccccc2)CO1 | -0.918
105 | O=C(O)CSCC(=O)Nc1ccccc1 | 0.00603
106 | CC1CN(C(=S)NC(=O)c2ccc([N+](=O)[O-])cc2)CC(C)O1 (stereo unspecified) | 0.605
107 | O=C(Nc1nnc(-c2ccc(Cl)cc2)o1)c1ccccc1Br | 5.35 (active)
108 | OCCN(Cc1ccccc1)Cc1ccccc1Cl | 0.0815
109 | O=C(N/N=C/C=C/c1ccccc1)c1ccccc1Br | -0.846
110 | Cc1cc(C(=O)NCC(=O)OCC(=O)N(C)C2CCCCC2)ccc1[N+](=O)[O-] | 0.828
111 | O=C(CC12CC3CC(CC(C3)C1)C2)N1CCCC1 | -0.327
